Laboratory results taken from PubChem BioAssay.
Active and inactive are the calls of the source.

How the values were obtained:
[1] = test system: Plasmodium falciparum Sir2 (PF13_0152, Sir2A); test: pfSir2 binders on small-molecule microarrays, primary screen, biochemical, small-molecule microarray, 635 nm fluorescence (AID 1098); conditions: small-molecule microarray binding, fluorescence 635 nm; higher = more signal;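 also: score merges spot fluorescence intensity with its signal-to-noise ratio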
[2] = small-molecule microarray binders of probe aDKK1, primary screen, biochemical, biotinylated probe, 635/667 nm fluorescence (AID 1099); conditions: higher = more signal;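 also: score merges 667nm spot fluorescence with signal to noise across triplicate slides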
[3] = small-molecule microarray binders of probe aCHRDL2, primary screen, biochemical, biotinylated probe, 635/667 nm fluorescence (AID 1100); conditions: higher = more signal
[4] = splicing luciferase reporter signal modulators, primary screen, spliceosome inhibition project, cell-based, HEK293, splice +/- reporter (AID 1101); conditions: luminescence, 24 h, higher = more signal, called active from +8 up or from −8 down;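 also: HEK293 cells carrying a splicing-competent luciferase reporter gene; test concentration not given here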
[5] = molecular target: Fibroblast growth factor 10 (Homo sapiens) (UniProt O15520); test: FGF10 binders on small-molecule microarrays, primary screen, biochemical, small-molecule microarray, 635 nm fluorescence (AID 1102); conditions: FGF10 binding, fluorescence 635 nm, higher = more signal
Sequence of Fibroblast growth factor 10 (Homo sapiens) (O15520 whole entry, looked up): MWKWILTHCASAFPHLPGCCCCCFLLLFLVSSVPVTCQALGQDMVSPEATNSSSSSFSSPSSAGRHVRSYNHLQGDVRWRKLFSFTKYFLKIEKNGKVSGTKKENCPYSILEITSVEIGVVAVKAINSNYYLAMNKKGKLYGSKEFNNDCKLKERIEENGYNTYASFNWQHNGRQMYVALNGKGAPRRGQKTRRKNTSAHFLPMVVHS

[6] = test system: glycogen synthase kinase-3 (GSK3A per assay name; protocol says GSK3B); test: GSK3 binders on small-molecule microarrays, primary screen, biochemical, small-molecule microarray, 635 nm fluorescence, GSK3A (AID 1103); conditions: small-molecule microarray binding, fluorescence 635 nm; higher = more signal; also: the record names both GSK3A and GSK3B
[7] = molecular target: Epidermal growth factor receptor (Homo sapiens) (UniProt P00533); test: EGFR binders on small-molecule microarrays, primary screen, biochemical, small-molecule microarray, 635 nm fluorescence (AID 1104); conditions: EGFR binding, higher = more signal;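 also: score merges 667 nm emission intensity with spot signal to noise over triplicate slides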
Sequence of Epidermal growth factor receptor (Homo sapiens) (P00533 whole entry, looked up): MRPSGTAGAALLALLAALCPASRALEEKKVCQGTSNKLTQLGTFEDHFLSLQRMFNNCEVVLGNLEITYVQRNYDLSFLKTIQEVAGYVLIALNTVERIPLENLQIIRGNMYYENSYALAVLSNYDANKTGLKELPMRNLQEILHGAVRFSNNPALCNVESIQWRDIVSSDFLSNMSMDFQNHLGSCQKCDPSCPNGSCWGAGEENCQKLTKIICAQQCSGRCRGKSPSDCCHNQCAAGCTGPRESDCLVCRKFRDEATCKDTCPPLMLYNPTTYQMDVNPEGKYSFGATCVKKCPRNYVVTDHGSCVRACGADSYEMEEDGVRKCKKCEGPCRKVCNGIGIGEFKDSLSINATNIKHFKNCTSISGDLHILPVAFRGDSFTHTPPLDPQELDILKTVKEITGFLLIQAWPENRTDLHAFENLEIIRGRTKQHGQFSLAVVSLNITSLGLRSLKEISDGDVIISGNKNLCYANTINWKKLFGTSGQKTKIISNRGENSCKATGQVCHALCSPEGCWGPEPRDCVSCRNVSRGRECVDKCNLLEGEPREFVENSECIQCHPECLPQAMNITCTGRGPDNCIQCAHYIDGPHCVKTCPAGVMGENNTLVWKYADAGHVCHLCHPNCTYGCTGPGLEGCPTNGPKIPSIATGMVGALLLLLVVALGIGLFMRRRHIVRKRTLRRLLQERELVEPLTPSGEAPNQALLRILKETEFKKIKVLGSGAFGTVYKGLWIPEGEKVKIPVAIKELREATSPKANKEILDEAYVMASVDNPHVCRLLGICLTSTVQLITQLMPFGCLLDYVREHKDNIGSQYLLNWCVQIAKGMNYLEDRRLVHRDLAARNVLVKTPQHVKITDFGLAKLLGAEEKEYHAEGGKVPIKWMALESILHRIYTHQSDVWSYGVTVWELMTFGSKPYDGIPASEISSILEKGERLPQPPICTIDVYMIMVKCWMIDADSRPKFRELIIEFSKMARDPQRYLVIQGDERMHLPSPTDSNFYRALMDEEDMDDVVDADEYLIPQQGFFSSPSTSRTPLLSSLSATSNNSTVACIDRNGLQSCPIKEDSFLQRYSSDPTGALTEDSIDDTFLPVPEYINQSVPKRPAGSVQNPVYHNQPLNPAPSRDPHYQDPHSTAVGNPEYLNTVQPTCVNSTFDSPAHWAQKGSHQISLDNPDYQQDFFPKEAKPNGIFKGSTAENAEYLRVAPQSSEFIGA

[8] = molecular target: Follistatin-related protein 3 (Homo sapiens) (UniProt O95633); test: FSTL3 binders on small-molecule microarrays, primary screen, biochemical, small-molecule microarray, 635 nm fluorescence (AID 1105); conditions: FSTL3 binding, higher = more signal;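 also: score merges emission near 667 nm and signal to noise per printed spot across three slides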
Sequence of Follistatin-related protein 3 (Homo sapiens) (O95633 whole entry, looked up): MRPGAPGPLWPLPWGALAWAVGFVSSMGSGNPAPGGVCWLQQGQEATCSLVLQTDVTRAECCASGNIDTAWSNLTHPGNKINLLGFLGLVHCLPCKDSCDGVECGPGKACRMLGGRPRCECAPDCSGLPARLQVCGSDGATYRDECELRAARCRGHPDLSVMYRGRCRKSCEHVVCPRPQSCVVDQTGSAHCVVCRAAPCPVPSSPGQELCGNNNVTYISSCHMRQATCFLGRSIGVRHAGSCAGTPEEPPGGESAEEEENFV

[9] = molecular target: Dickkopf-related protein 1 (Homo sapiens) (UniProt O94907); test: DKK1 binders on small-molecule microarrays, primary screen, biochemical, small-molecule microarray, 635 nm fluorescence scan (AID 1106); conditions: DKK1 binding, higher = more signal;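 also: score merges emission near 667 nm with signal to noise over three replicate slides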
Sequence of Dickkopf-related protein 1 (Homo sapiens) (O94907 whole entry, looked up): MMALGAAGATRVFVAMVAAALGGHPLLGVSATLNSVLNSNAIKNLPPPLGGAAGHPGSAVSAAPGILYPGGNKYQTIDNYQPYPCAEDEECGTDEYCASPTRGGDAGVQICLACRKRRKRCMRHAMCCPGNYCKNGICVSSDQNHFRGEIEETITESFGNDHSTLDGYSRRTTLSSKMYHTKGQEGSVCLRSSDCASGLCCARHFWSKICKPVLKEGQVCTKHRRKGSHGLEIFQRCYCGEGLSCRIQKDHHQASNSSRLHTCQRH

[10] = test system: Inhibin beta A chain (activin A); test: INHBA (activin A) binders on microarrays, primary screen, biochemical, small-molecule microarray, 635 nm fluorescence scan (AID 1107); conditions: small-molecule microarray binding, higher = more signal;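 also: mouse activin A protein probed at 4.33 µg/mL on printed slides; score merges bound-protein fluorescence near 667 nm with spot signal-to-noise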
[11] = test system: Human papillomavirus type 1a protein E7 (residues 44-93); test: HPV1a E7 fragment binders on microarrays, primary screen, biochemical, small-molecule microarray, residues 44-93, 635 nm fluorescence (AID 1108); conditions: small-molecule microarray binding, fluorescence 635 nm; higher = more signal;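 also: E7 fragment applied at 1 µg/mL in TBST for 1 h at 4 C; score combines spot fluorescence with its signal to noise ratio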
[12] = modulators of HCV replicon luciferase signal, primary screen, HCV replication inhibitor project, Huh7 cells, luciferase reporter (AID 1109); conditions: 48 h, higher = more signal;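 also: huh7 hepatoma cells harbouring a luciferase neomycin HCV replicon reporter; luciferase luminescence as measure of HCV replicon replication; test concentration not given here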
[13] = molecular target: Left-right determination factor 2 (Homo sapiens) (UniProt O00292); test: LEFTY2 binders on small-molecule microarrays, primary screen, biochemical, small-molecule microarray, 635 nm fluorescence scan (AID 1110); conditions: LEFTY2 binding, higher = more signal
Sequence of Left-right determination factor 2 (Homo sapiens) (O00292 whole entry, looked up): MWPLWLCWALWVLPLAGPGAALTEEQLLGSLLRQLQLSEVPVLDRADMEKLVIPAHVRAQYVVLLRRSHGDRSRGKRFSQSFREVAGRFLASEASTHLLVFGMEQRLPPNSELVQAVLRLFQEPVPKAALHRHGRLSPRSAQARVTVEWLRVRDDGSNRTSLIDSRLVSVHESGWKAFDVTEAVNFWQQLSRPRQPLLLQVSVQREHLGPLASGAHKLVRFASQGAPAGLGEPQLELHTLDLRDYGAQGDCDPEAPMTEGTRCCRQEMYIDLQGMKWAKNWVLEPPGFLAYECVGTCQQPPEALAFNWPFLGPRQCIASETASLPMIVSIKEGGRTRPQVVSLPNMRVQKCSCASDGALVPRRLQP

[14] = molecular target: Calmodulin-1 (Homo sapiens) (UniProt P0DP23); test: CALM1 binders on microarrays, EGTA buffer, profiling panel, biochemical, small-molecule microarray, Cy5-labelled CALM1 (AID 1111); conditions: Cy5-CALM1 binding fluorescence, higher = more signal;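 also: labelled calmodulin applied in Tris saline Tween buffer holding calcium plus EGTA and DTT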
[15] = molecular target: Calmodulin-1 (Homo sapiens) (UniProt P0DP23); test: calcium-bound CALM1 binders on microarrays, profiling panel, artefact control for SMM control-protein annotation, biochemical, small-molecule microarray, Cy5-labelled CALM1, plus calcium (AID 1112); conditions: Cy5-CALM1 binding fluorescence, higher = more signal;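 also: score merges spot fluorescence with signal to noise from triplicate slides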
[16] = small-molecule microarray binders of probe aWnt5a, primary screen, biochemical, biotinylated probe, 635/667 nm fluorescence (AID 1113); conditions: higher = more signal;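 also: score merges 667 nm fluorescence intensity with signal-to-noise per printed feature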
[17] = small-molecule microarray binders of probe aShh, primary screen, biochemical, biotinylated probe, 635/667 nm fluorescence (AID 1114); conditions: higher = more signal;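 also: probe is biotin-labelled aShh protein from a stem cell growth factor screen; measures binding of labelled protein to compounds printed on the slide; score merges feature fluorescence at 667 nm with signal-to-noise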
[18] = small-molecule microarray binders of probe aNog, primary screen, biochemical, biotinylated probe, 635/667 nm fluorescence (AID 1115); conditions: higher = more signal;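 also: probe is biotinylated aNog protein used at 0.15 µg/mL for 1 h at 4 C; z-score combines 667 nm fluorescence of each spot with its signal to noise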
[19] = molecular target: Torsin-1A-interacting protein 1 (Homo sapiens) (UniProt Q5JTV8); test: LAP1 binders from COS7 cell lysate, primary screen, small-molecule microarray, 635/667 nm fluorescence (AID 1116); conditions: COS7-hLAP1 lysate binding, 635 nm fluorescence, higher = more signal
Sequence of Torsin-1A-interacting protein 1 (Homo sapiens) (Q5JTV8 whole entry, looked up): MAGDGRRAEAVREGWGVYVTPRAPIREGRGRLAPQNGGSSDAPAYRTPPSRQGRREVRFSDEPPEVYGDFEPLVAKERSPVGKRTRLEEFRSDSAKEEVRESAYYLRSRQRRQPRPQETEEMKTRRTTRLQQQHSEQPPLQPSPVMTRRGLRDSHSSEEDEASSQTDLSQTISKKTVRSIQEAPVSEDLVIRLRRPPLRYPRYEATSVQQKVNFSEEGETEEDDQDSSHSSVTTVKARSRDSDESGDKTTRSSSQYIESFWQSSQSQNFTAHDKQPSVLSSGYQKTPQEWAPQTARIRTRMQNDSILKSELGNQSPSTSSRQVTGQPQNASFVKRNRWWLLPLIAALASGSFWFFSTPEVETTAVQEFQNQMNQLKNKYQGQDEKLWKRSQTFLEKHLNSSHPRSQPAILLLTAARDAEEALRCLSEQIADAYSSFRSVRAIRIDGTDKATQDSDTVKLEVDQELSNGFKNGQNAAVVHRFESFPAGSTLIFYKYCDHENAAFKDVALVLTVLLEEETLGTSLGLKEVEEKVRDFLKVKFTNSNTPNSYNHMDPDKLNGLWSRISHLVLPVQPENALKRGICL

[20] = molecular target: Alpha-bungarotoxin (Bungarus multicinctus) (UniProt P60615); test: alpha-bungarotoxin binders on microarray, profiling panel, artefact control for SMM control protein annotation, biochemical, small-molecule microarray, Alexa647 label, 635/667 nm fluorescence (AID 1117); conditions: alpha-BTX-A647 binding fluorescence, higher = more signal
Sequence of Alpha-bungarotoxin (Bungarus multicinctus) (P60615 whole entry, looked up): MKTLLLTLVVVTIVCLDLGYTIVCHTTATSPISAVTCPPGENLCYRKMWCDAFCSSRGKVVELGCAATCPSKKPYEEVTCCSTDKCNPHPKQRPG

SMILES	composite z-score [1]	composite z-score [2]	composite z-score [3]	z-score [4]	composite z-score [5]	composite z-score [6]	composite z-score [7]	composite z-score [8]	composite z-score [9]	composite z-score [10]	composite z-score [11]	z-score [12]	composite z-score [13]	composite z-score [14]	composite z-score [15]	composite z-score [16]	composite z-score [17]	composite z-score [18]	composite z-score [19]	composite z-score [20]
CCOC(=O)C[C@H]1[C@H](OC(=O)c2cc3ccccc3oc2=O)[C@@H](NC(=O)c2ccc(-c3ccccc3)cc2)c2cc(OCCCO)ccc2N1C(=O)Cc1ccc(OC)cc1	0.782	0.0384	-0.037	0.595 (inactive)	1.04	0.889	0.419	0.686	0.682	0.321	0.697	-0.971	0.497	-0.0241	-0.273	-0.0735	-0.0035	0.179	0.674	0.731
CCCCN1CC=CC23O[C@@H]4C=CCCOC(=O)C4[C@H]2C(=O)N(CCO)[C@@H]3C1=O (stereo not given in full)	-1.33	-0.364	0.297	0.244 (inactive)	0.107	-0.248	-1.19	-0.838	-0.587	0.0542	-0.548	-0.161	-1.02	-0.555	-0.436	-0.298	0.149	-0.249	-0.997	-0.363
COc1ccc([Si](C)(C)[C@H]2[C@H](CC(=O)N3CCC[C@H]3CO)O[C@@]3(C(=O)N(C)c4ccccc43)[C@@H]2C)cc1	0.364	0.214	-0.159	0.361 (inactive)	0.105	-0.102	0.335	0.705	0.588	1.48	0.442	-0.812	0.239	-0.13	0.297	-0.0721	-0.0368	-0.0094	1.13	0.557
CC(=O)NCCCC[C@@H]1NC(=O)[C@H]2C[C@@H](C(=O)O)[C@@H](c3cccc(OCCO)c3)N2C1=O	1.69	0.904	0.237	0.345 (inactive)	1.25	1.33	0.556	1.32	0.639	0.316	1.11	-1.14	0.978	0.0626	-0.767	0.27	0.588	1.51	1.53	1.49
O=C(NCCN1CCOCC1)[C@@H]1c2ccccc2C(=O)N(CC23CC4CC(CC(C4)C2)C3)[C@H]1c1ccc(CO)cc1	1.13	0.253	0.789	0.507 (inactive)	1.33	1.32	0.634	1.21	0.0037	0.471	1.45	-2.21	0.662	1.7	-0.236	-0.0519	-0.0362	-0.112	0.405	1.43
COCCOC(=O)N1C(=O)[C@@]2(c3cc(C#CCCO)ccc31)[C@H](c1ccc(O)cc1)N1[C@H](c3ccccc3)[C@H](c3ccccc3)OC(=O)[C@H]1[C@@H]2C(=O)NC[C@H](O)c1ccccc1	1.16	-0.0668	-0.0755	0.49 (inactive)	0.758	0.733	0.0103	0.491	0.143	0.48	0.495	-1.02	0.285	0.212	0.0658	-0.027	0.204	1.05	0.981	0.367
CN1C(=O)C2C=CC(C(O)COCc3ccccc3)N(Nc3ccc([N+](=O)[O-])cc3[N+](=O)[O-])C2C1=O (stereo not given)	0.111	0.753	0.888	0.806 (inactive)	-0.0198	-0.443	-1.04	-0.381	-0.82	1.13	0.826	-0.295	-0.759	-0.528	-0.626	0.173	-0.328	0.702	0.503	0.814
O=C(N1CCOCC1)[C@]1(CCS(=O)(=O)c2ccccc2)N=C(c2ccc(OCCCO)cc2)O[C@@H]1c1ccccc1	1.5	1.18	1.37	-1.04 (inactive)	0.59	0.7	-0.113	0.488	-0.753	0.599	0.794	-0.954	-0.685	1.52	1.14	-0.0445	0.123	-0.087	2.3	1.82
C=CCNC(=O)[C@H]1[C@@H]2C(=O)O[C@@H](c3ccccc3)[C@@H](c3ccccc3)N2[C@@H](c2ccc(OCCO)cc2)[C@]12C(=O)N(C(=O)OCCOC)c1ccc(C#CCC(C(=O)OC)C(=O)OC)cc12	1.4	0.713	0.997	0.345 (inactive)	1.44	1.16	0.524	1.08	0.5	0.768	1.41	-1.54	0.158	1.58	0.81	0.291	2.08	1.42	2.68	1.63
CC1C2C(CCCO)=CC(C3C(=O)N(C(N)=O)C(=O)C23)N1Cc1cccc(OC(F)(F)F)c1 (stereo not given)	0.174	-0.0132	-0.311	-0.586 (inactive)	0.646	0.719	0.177	0.101	-0.26	-0.055	0.0396	-1.07	0.246	0.366	0.41	-0.096	0.13	0.528	1.26	1.32
CC(C)C[C@@H]1NC(=O)[C@@H]2C[C@H](C(=O)NCCCCCNC(=O)CS)[C@H](c3ccc(O)cc3)N2C1=O	1.67	-0.1	-0.03	-3.37 (inactive)	-0.113	-0.0192	0.135	0.286	0.353	-0.111	1.37	2.04	0.104	1.18	0.194	-0.12	0.0637	-0.12	0.097	0.136
